This note sets out measurements from PubChem BioAssay AID990 (National Center for Advancing Translational Sciences (NCATS), 2007).

Active and inactive are the calls of the source.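 The calls were made as follows: active = compound that made reporter-free parental cells show up as glowing objects under laser imaging, so likely a fluorescent false positive; inactive = the rest.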

The nature of this assay: Parental Cell Counter Screen Assay for Epigenetic Modulators. The conditions noted are these: parental c127i cells, compound fluorescence imaging, 30 h. Put shortly: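 Fluorescent cells counted by laser-scanning imaging (objects 20–120 um) after washing. Counter screen uses untransfected murine c127i cells exposed to compound for 30 hours at 37 C, flagging intrinsically fluorescent compounds.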
For the compound `Cc1cc(C)n(-c2nc(N(C)C)nc(N(C)C)n2)n1`, the result was inactive. The value for `COCc1cc(CN2CCN(C)CC2)c(O)c2ncccc12` was “inactive”; that for `O=C(CSc1cccc2cccnc12)Nc1ccccc1` was “inactive”; that for `CCCCC1CC1C(=O)Nc1ccc(OC)c(OC)c1` (configuration not stated) was “inactive”. The value for `Cc1cc(C)n(-c2nc(NC(C)(C)C)nc(NC(C)(C)C)n2)n1` was “inactive”; that for `O=C(CSc1cccc2cccnc12)NCc1ccccc1` was “inactive”; that for `CC(C)C(=O)NC(c1ccc(N(C)C)cc1)c1ccc2cccnc2c1O` (configuration not stated) was “inactive”.
